# Measured values taken from ChEMBL document CHEMBL4513216, “Probing the Open Global Health Chemical Diversity Library for Multistage-Active Starting Points for Next-Generation Antimalarials” (ACS Infect Dis, 2020).
# About 2,700 (4%) of roughly 68,000 compounds showed an effect of 50% or more. For the sample, strong results were picked, then their nearest neighbours and some compounds at random.
# Tested on: Plasmodium berghei
# Assay: Screen against P. berghei liver stage (PbLuc), transformed with Luciferase, at 2uM
# Type: functional, HepG2
# Conditions: tested at 2 uM
row,SMILES,INHIBITION [%]
1,NC(=O)CN1CC2(CCC1=O)CCN(Cc1ccc(Cl)c(F)c1)CC2,23.63
2,OCCn1nccc1C1CCN(CCOc2ccccc2)CC1,39.72
3,Cc1cn[nH]c1C1COCCN1C(=O)c1ccc2[nH]nnc2c1 (stereo unspecified),37.33
4,N#Cc1nc(COc2ccc3c(c2)OCO3)oc1N1CCCCCC1,18.85
5,Cc1nc(CN2CCc3cc(C(=O)O)c(N(C)C)nc3CC2)cs1,63.04
6,CN(C(=O)c1ccncc1)c1nnc(C2CCOC2)s1 (stereo unspecified),24.58
7,Cc1nc(CNCc2c(C(C)C)nn(C)c2N2CCOCC2)cs1,7.64
8,CC(C)Oc1cccc(C(O)CNC(=O)CCc2ccncc2)c1 (stereo unspecified),-32.28
9,Cc1cccc(Cc2cc(C)nc(C3CCCNC3)c2)c1 (stereo unspecified),-27.54
10,CCc1noc(CN2CCC(C(=O)Nc3cnn(CC)c3)CC2)n1,49.9
11,O=C1NCCN1C1CCCN(Cc2nnc(-c3ccc(F)cc3)o2)C1 (stereo unspecified),-43.47
12,Cc1noc(CN(C)c2nc(-c3ccco3)nc3c2CCN(C)CC3)n1,18.14
13,CC(C)OCCNC(=O)C1CCC(=O)N(C2CCCC2)C1 (stereo unspecified),28.95
14,CC1CCc2nc(O)c(C(=O)NCCCN3CCN(C)CC3)cc2C1 (stereo unspecified),68.39
15,Cn1cc(N2C(=O)CC[C@@H]3[C@H]2CCN3CC2CCOCC2)cn1,50.17
16,COc1c[nH]c(C(=O)N2CCN(c3ccc(Cl)cc3)CC2)cc1=O,5.28
17,c1sc(C2CCCCC2)nc1CN1CCn2c(nnc2C2CC2)C1,28.65
18,Cc1ccc(CN2CCc3ncnc(-c4cccnc4)c3CC2)o1,18.57
19,c1coc(CN2C[C@@H]3OCCN(CC4CCCO4)[C@@H]3C2)c1 (stereo partly specified),-44.46
20,O=C1C[C@@H]2CC[C@H](CN1)N2C(=O)CCCc1ccc(Cl)cc1,-29.06
21,COCCC(=O)N1CCC(NC(=O)c2cscc2C)CC1,16.72
22,N#Cc1ccc(NCc2cccc(OCC3CCCO3)c2)nc1 (stereo unspecified),42.35

row,SMILES,INHIBITION [%]
1,CCN1CC[C@@]2(C(=O)N3CCOCC3)CCN(S(=O)(=O)CC)CC[C@@H]12,46.32
2,Cc1cc(C)cc(NC(=O)Nc2c(O)c3ccccc3oc2=O)c1,19.49
3,CN1Cc2c(C(=O)Nc3cccnc3)ncn2-c2ccccc2S1(=O)=O,8.85
4,Cc1cc(C)nc(N2CCCC(C)(c3[nH]ncc3C(=O)N(C)C)C2)n1 (stereo unspecified),-81.44
5,O=C(O)CCn1ccc(=O)c2cc(F)ccc21,55.73
6,Cn1cnnc1S(=O)(=O)C1CCN(C(=O)c2cccs2)CC1,25.55
7,O=S1(=O)COCCN1Cc1ccc(F)c(F)c1,22.52
8,CCCN1CCN(C(=O)c2ccn(COc3ccc(F)cc3)n2)CC1,-15.49
9,O=C(c1ccc2[nH]c(=O)[nH]c2c1)N1CCC(Nc2cccnn2)CC1,53.45
10,Cc1nc(C)n(C2CCCN(C(=O)CCCc3ccccn3)C2)n1 (stereo unspecified),70.27
11,CCCn1nc2c(cc1=O)CN(Cc1c(C)noc1C)CC2,44.37
12,CN(C)C(=O)N1CCN(CCn2nc3ccccn3c2=O)CC1,50.32
13,CN1CCc2ccc(NCc3cscn3)cc2C1=O,36.28
14,O=C(c1ccc[nH]1)N1CCc2ccc(S(=O)(=O)N3CCOCC3)cc2C1,-19.95
15,Cc1noc(C(C)Nc2ccc3oc(C)nc3c2)n1 (stereo unspecified),10.04
16,Cc1cccc(NC(=O)N2CCC3(CC(=O)N(c4ccsc4)C3)C2)c1 (stereo unspecified),1.29
17,O=C(NCc1noc(C2CCCO2)n1)c1cn2ccsc2n1 (stereo unspecified),22.09
18,OCCN(Cc1nc(-c2ccc3c(c2)OCO3)no1)CC1CC1,83.98
19,c1ccc(-c2ncc(CN3CCCCC3CCn3cccn3)cn2)nc1 (stereo unspecified),11.38
20,CCCn1ncc2c(C(=O)Nc3cnn(CC)c3C)cc(C3CC3)nc21,34.52
21,NC(=O)CN1CCCN(C(=O)Cc2ccc(F)cc2)CC1,33.12
22,O=C1O[C@@H]2CN(C3CCOCC3)C[C@@H]2N1CCCc1ccc(F)cc1,-23.46

row,SMILES,INHIBITION [%]
1,Cc1nc(C)n(CC2CCCN2CC(=O)NC2CCOCC2)n1 (stereo unspecified),32.76
2,CNC(=O)c1ccc(NC(=O)NC(C)c2cc(C)oc2C)c(C)c1 (stereo unspecified),41.05
3,Cc1cc(C)nc(N2CCC(CNC(=O)c3cnccn3)CC2)n1,95.75
4,CCN(Cc1noc(C)n1)C(=O)CC1C(=O)NCCN1CC(C)(C)C (stereo unspecified),55.84
5,CN(Cc1ccco1)Cc1cnc2n1CCN(c1ccccn1)CC2,-18.6
6,Cc1cnn(CCNCc2ccc(OCc3ccncc3)cc2)c1,40.88
7,CCc1nc(CS(=O)(=O)Cc2noc(C3CC3)n2)cs1,-18.58
8,Cc1ccc(NC(=O)Nc2c(O)c3ccccc3oc2=O)cc1C,8.92
9,COCc1nnc(C(=O)N(C)Cc2ccc(OC)cc2)o1,14.55
10,COCCN1CCN(C(C)C(=O)Nc2ccnn2C(C)C)CC1 (stereo unspecified),23.86
11,CCc1noc(C)c1C(=O)N1CCCN(Cc2csc(C)n2)CC1,16.84
12,O=C(CC1C=CCC1)N1CCc2ncnc(NCc3ccon3)c2CC1 (stereo unspecified),42.26
13,O=C(NCc1ccoc1)Nc1cc(C(F)(F)F)c[nH]c1=O,-7.02
14,CSc1nccc(N2CCC(NCc3ccc4c(c3)OCO4)CC2)n1,46.95
15,NC(=O)C1(CCCc2ccccn2)CCCN(CCO)C1 (stereo unspecified),-17.3
16,O=C(NCCn1cccn1)c1nnc2ccccc2n1,7.42
17,Cc1ccc(CNC(C)c2ccc3[nH]c(=O)[nH]c3c2)s1 (stereo unspecified),74.87
18,COCC(=O)N1CCCCC1c1nccc(C)n1 (stereo unspecified),18.22
19,Cc1ncnc2c1CCN(C(=O)c1ccoc1)CC2,33.47
20,CCn1c(CC2CCN(S(=O)(=O)N3CCCCC3)CC2)nn(C)c1=O,50.41
21,Cc1cc2c(cc1Cl)C=CC1(CCN(CC(=O)NC3CCCC3)CC1)O2,3.58
22,CC(C)c1nn(CC(=O)N2CCCC2)c(=O)c2c1cnn2C(C)(C)C,-10.09
